Assay outcomes deposited in PubChem BioAssay by The Scripps Research Institute Molecular Screening Center.
GPR151 ag – human GPR151 activation; Q8TDV0; PathHunter beta-arrestin GPR151 cells, luminescence; activation, % at 11.2 µM; 650,000 compounds, 1% hits; in the data active = activation above about 4.9%
FBW7 act – activators of human E3 ligase FBW7; Q969H0; AlphaScreen FBW7–phospho-cyclin E peptide binding, activator screen; normalized activity (activation), % at 26.1 µM; 650,000 compounds, 0.13% hits; AID 1259310; in the data active = normalized activity above about 1.9%;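 note: purified mutant Fbw7 with reduced substrate affinity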
TEAD-YAP inh – TEAD-YAP interaction inhibition; inhibition, % at 9.12 µM; AID 1259422; 640,000 compounds, 1.4% hits; HEK-TIYL cells, TEAD-Gal4/YAP UAS-luciferase luminescence; in the data active = inhibition above about 32%
MITF inh – human MITF inhibition, primary screen; 650,000 compounds, 0.91% hits; O75030; inhibition, % at 2.6 µM; AlphaScreen MITF homodimerization, bead proximity signal; in the data active = inhibition above about 50%
Target sequence (O75030 whole entry, looked up): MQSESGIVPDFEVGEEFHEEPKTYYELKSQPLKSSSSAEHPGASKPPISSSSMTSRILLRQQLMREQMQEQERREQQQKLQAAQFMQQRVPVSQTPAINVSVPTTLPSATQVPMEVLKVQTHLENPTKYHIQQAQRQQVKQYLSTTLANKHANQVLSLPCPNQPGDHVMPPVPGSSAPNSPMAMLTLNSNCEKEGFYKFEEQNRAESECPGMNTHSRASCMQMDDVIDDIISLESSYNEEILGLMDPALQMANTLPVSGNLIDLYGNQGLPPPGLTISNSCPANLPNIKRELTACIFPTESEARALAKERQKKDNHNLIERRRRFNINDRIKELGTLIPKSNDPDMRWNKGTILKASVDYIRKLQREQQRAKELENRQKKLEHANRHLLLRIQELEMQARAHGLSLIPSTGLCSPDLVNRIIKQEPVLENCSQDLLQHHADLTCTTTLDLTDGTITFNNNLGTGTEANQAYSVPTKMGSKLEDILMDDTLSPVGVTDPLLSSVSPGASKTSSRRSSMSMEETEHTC
Large screens that a line does not name were inactive. Only some compounds are listed: those with a hit (about 3.4% of all), similar ones and a draw of the others.

COc1cc(CN2CCN(CCO)CC2)cc(OC)c1OC	none
CCN1CCN(Cc2ccc([N+](=O)[O-])o2)CC1	none
CCN1CCN(Cc2ccc(OC)cc2)CC1	none
COc1ccc(-n2cnc3cc(C(=O)N4CCC5(CC4)OCCO5)ccc32)cc1	TEAD-YAP inh 48
O=C1NC(=O)N(c2ccccc2Cl)C(=O)/C1=C\c1ccccc1	none
O=C(Cn1ncn2cccc2c1=O)N1CCC2(CC1)OCCO2	none
CC(=O)O[C@H]1CC[C@]2(C=O)C3CC[C@]4(C)[C@@H](C5=CC(=O)OC5)CC[C@]4(O)[C@@H]3CC[C@]2(O)C1 (stereo partly drawn)	TEAD-YAP inh 102
COc1ccccc1CN1CCN(Cc2ccccc2F)CC1	none
c1ccc(C2=NN(c3ccccc3)N(c3ccccc3)N2)cc1	TEAD-YAP inh 76.3
COc1ccc(/C=C/c2cc(O)cc(O)c2)cc1	TEAD-YAP inh 91.5
Cc1ccc2oc(C(=O)OC(C)C(C)CN(C)C)cc2c1 (stereo not drawn)	FBW7 act 2.5
CCOC(=O)C1(C#N)CC2c3ccccc3C1c1ccccc12 (stereo not drawn)	FBW7 act 2.0
O=C1C(=O)N(C2CCCC2)C(=O)N1CN1CC=C(c2ccccc2)CC1	none
Cc1nc2c(n1)c1c(non1O)c1c2no[n+]1[O-]	none
O=C1NC(=S)N(c2ccc(Cl)cc2)C(=O)/C1=C\c1ccc([N+](=O)[O-])o1	MITF inh 68.2
CNc1ccccc1C(=O)O	none
COC1=CC23CCCN2CCc2cc4c(cc2C3C1O)OCO4 (stereo not drawn)	none
CC(N)[C@H](O)c1ccc(O)c(O)c1 (stereo partly drawn)	MITF inh 89.1
CC(=O)C1C(=O)NC(=O)NC1=O	none
COC(=O)C[C@@](O)(CCC(C)(C)O)C(=O)O[C@@H]1C(OC)=C[C@]23CCCN2CCc2cc4c(cc2[C@@H]13)OCO4	TEAD-YAP inh 101.3
COCc1c(C(=O)NC2CCCC2)c(=O)cc(C)n1CCCc1ccccc1	none
O=C(NCc1ccccc1)c1ccc(Br)c(S(=O)(=O)N2CCCCC2)c1	none
CN1CCN(C(=O)Cc2ccc(NC3=NC4CS(=O)(=O)CC4S3)cc2)CC1 (stereo not drawn)	FBW7 act 2.6
COc1ccc2cc(-c3nc4ccccc4[nH]3)c(=N)oc2c1	TEAD-YAP inh 65.5
CC(C)N1CC=C(c2c[nH]c3ccccc23)CC1	TEAD-YAP inh 36.8
COc1ccc(O)c(CN2CCN(Cc3cccc(C)c3)CC2)c1	MITF inh 72
O=c1oc2ccccc2c(O)c1C(c1ccc([N+](=O)[O-])o1)c1c(O)c2ccccc2oc1=O	none
CC1=C(O)C(=O)C=C2C1=CC=C1[C@@]2(C)CC[C@@]2(C)[C@@H]3C[C@](C)(C(=O)O)CC[C@]3(C)CC[C@]12C	TEAD-YAP inh 43
CCOC(=O)C1C2NC(=S)N(CCOC)C1(C)Oc1c(Cl)cc(Cl)cc12 (stereo not drawn)	none
COc1cc(/C=C/[N+](=O)[O-])ccc1OC(=O)C=C(C)C	none
CC1=CC(=C2C(=O)NC(=S)NC2=O)C=C(C(F)(F)F)N1Cc1ccccc1	TEAD-YAP inh 51.6
Cc1[nH]c2c(C(C)C)cccc2c1CCN	TEAD-YAP inh 91.0
CCOc1ccc(C(=O)C(CN2CCCC2)c2ccccc2)cc1 (stereo not drawn)	none
CCOC(=O)c1c(C)n(Cc2ccco2)c2ccc(OCC)cc12	none
O=c1c2ccccc2[nH]c(=S)n1-c1ccc2c(c1)CCC2	none
COc1cc2c(cc1OC)[C@@H]1C(=O)c3ccc4c(c3O[C@@H]1CO2)C[C@H](C(C)C)O4	TEAD-YAP inh 68
CC(C)[C@@H]1NC(=O)[C@H](C)OC(=O)[C@@H](C(C)C)NC(=O)[C@@H](C(C)C)OC(=O)[C@H](C(C)C)NC(=O)[C@H](C)OC(=O)[C@@H](C(C)C)NC(=O)[C@@H](C(C)C)OC(=O)[C@H](C(C)C)NC(=O)[C@H](C)OC(=O)[C@@H](C(C)C)NC(=O)[C@@H](C(C)C)OC1=O	TEAD-YAP inh 96.0
COc1cc(Br)c([N+](=O)[O-])cc1[N+](=O)[O-]	TEAD-YAP inh 43
CC(=O)c1ccc(-c2ccccc2)cc1	none
COc1[nH]c2ccccc2c1C=C(C#N)C#N	TEAD-YAP inh 71
C[C@H]1OC(O[C@H]2[C@@H](O)CC(O[C@H]3[C@@H](O)C[C@H](O[C@H]4CC[C@]5(C)C6CC[C@]7(C)[C@@H](C8=CC(=O)OC8)[C@@H](O)C[C@]7(O)[C@@H]6CC[C@@H]5C4)O[C@@H]3C)O[C@@H]2C)C[C@H](O)C1O (stereo partly drawn)	TEAD-YAP inh 77.7
O=[N+]([O-])c1ccccc1CN1CCN(c2ccccc2F)CC1	none
CC(=O)OC1CC[C@@]2(C)C(CCC3C2CC[C@]2(C)C(C4=CC(=O)OC4)C(OC(C)=O)CC32O)C1 (stereo partly drawn)	TEAD-YAP inh 100
COc1cccc(CN2CCN(C)C(CCO)C2)c1OC (stereo not drawn)	none
CN(N=O)c1ccc(O)c(O)c1	MITF inh 77
CCOC(=O)C1C2NC(=S)N(c3ccc(Cl)cc3)C1(C)Oc1ccc(Br)cc12 (stereo not drawn)	TEAD-YAP inh 54
CC(=O)C(c1ccccc1)c1ccccc1	none
CO[C@@H]1C[C@@H](C[C@H]2CC[C@H](C)[C@H]([C@@H](C)C(=O)O)O2)O[C@]2(O[C@](C)([C@H]3CC[C@@](C)([C@@H]4O[C@@H]([C@H]5O[C@@](O)(CO)[C@H](C)C[C@@H]5C)C[C@@H]4C)O3)C[C@H]2C)[C@@H]1C	TEAD-YAP inh 77
COc1ccc(OC)c(CNCCc2c[nH]c3ccccc23)c1	MITF inh 64.5
CCc1ccc(C(c2c(O)c3ccccc3oc2=O)c2c(O)c3ccccc3oc2=O)cc1	none
O=C(N1CCN(c2ccccn2)CC1)C(O)(c1ccccc1)c1ccccc1	none
CCN1/C(=C/C=C/c2oc3ccc(-c4ccccc4)cc3[n+]2CC)Oc2ccc(-c3ccccc3)cc21 (tested in a mixture with another compound)	TEAD-YAP inh 82
OC1(c2ccc(F)cc2)CC2CCC(C1)N2CCN1CCOCC1 (stereo not drawn)	none
COc1ccc(C2SCC(=O)Nc3c2c(-c2ccccc2)nn3-c2ccccc2)cc1OC (stereo not drawn)	TEAD-YAP inh 52.2
O=C1Nc2ccc(Br)cc2/C1=C/c1nc2ccccc2c(=O)n1-c1ccccc1	none
COc1ccc(N2CCN(Cc3ccccc3[N+](=O)[O-])CC2)cc1	MITF inh 57
COc1ccc(O)c(CN2CCN(Cc3ccccc3)CC2)c1	none
